From PubChem BioAssay (NCI)
Compounds without any hit were thinned out: in the full panel of roughly 83,000, 20% have a hit.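 Single-concentration screen, 48 h exposure, 96-well plates. Endpoint: percent growth. Below 10 = active.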 Unmarked numbers belong to inactive results. The source made the active and inactive calls.

Experiments:
Assay in all cases: NCI-60 one-dose screen, 48 h (100 = growth as untreated, 0 = no growth, -100 = all killed)
Conditions in all cases: 10 µM unless noted
[1] = tested on: RPMI-8226 leukemia
[2] = tested on: OVCAR-8 ovarian
[3] = tested on: OVCAR-5 ovarian
[4] = tested on: OVCAR-4 ovarian
[5] = tested on: SK-OV-3 ovarian
[6] = tested on: IGROV1 ovarian
[7] = tested on: OVCAR-3 ovarian
[8] = tested on: HS 578T breast
[9] = tested on: NCI/ADR-RES ovarian
[10] = tested on: T-47D breast
[11] = tested on: BT-549 breast
[12] = tested on: MDA-MB-435 melanoma
[13] = tested on: SW-620 colon
[14] = tested on: MCF7 breast
[15] = tested on: HCT-116 colon
[16] = tested on: HCC-2998 colon
[17] = tested on: KM12 colon

Work on `COc1cc(/C=C/c2cn[nH]c2-c2ccc(C)cc2)cc(OC)c1OC` yielded a growth [1] of 25.8%, a growth [2] of 32.8% and a growth [3] of 85%. The growth [4] was 78.5%, the growth [5] was 16.2% and the growth [6] was 51.9%. For the same molecule, the growth [7] was 15.5%, the growth [8] was 39.9% and the growth [9] was 16.7%. The growth [10] was 22.2%, the growth [11] was 32.9% and the growth [12] was -16.2% (active). The growth [13] was 19.7%, the growth [14] was 13.1% and the growth [15] was 11.7%. For the same molecule, the growth [16] was 78.8% and the growth [17] was 29.9%.
`CCOc1ccc(/C=C/C(=O)c2cccc(OCCCOc3cccc(C(=O)/C=C/c4ccc(OCC)cc4)c3)c2)cc1` gave a growth [1] of 93.6%, a growth [2] of 85.9% and a growth [3] of 107%. For the same molecule, the growth [4] was 69.1%, the growth [5] was 103% and the growth [6] was 78.7%. For the same molecule, the growth [7] was 85.5%, the growth [8] was 90.2% and the growth [9] was 86.5%. The growth [10] was 63.4%, the growth [11] was 92.1% and the growth [12] was 79.7%. The growth [13] was 98%, the growth [14] was 84.5% and the growth [16] was 94.9%. It also gave a growth [17] of 93%.
For `COc1ccc(/C=C(/C(=O)N2CCNCC2)c2cc(OC)c(OC)c(OC)c2)cc1O`, the growth [1] was 9.6% (active), the growth [2] was 52.1% and the growth [3] was 86.3%. For the same molecule, the growth [4] was 78.7%, the growth [5] was 10.1% and the growth [6] was 60.2%. For the same molecule, the growth [7] was 10.5%, the growth [8] was 26.7% and the growth [9] was 105%. The growth [10] was 31.6%, the growth [11] was 58.5% and the growth [12] was -45% (active). For the same molecule, the growth [13] was 35.1%, the growth [14] was 23% and the growth [15] was 19.8%. The growth [16] was 78.4% and the growth [17] was 21.3%.
In the case of `COc1cc(/C=C/C(=O)c2cccc(-n3cc(-c4ccc(Cl)cc4)[nH]c3=O)c2)ccc1O`, the growth [1] is reported as 5.06% (active), the growth [2] is reported as 46.5% and the growth [3] is reported as 91.4%. For the same molecule, the growth [4] was 57%, the growth [5] was 97.9% and the growth [6] was -10.6% (active). The growth [7] was 3.36% (active), the growth [8] was 76.5% and the growth [9] was 35.4%. It also gave a growth [10] of 62.2%, a growth [11] of 26.3% and a growth [12] of 21.4%. The growth [13] was 16%, the growth [14] was 9.8% (active) and the growth [15] was 21.5%. The growth [16] was 66.8% and the growth [17] was 6.79% (active).
With `Cn1c(C#N)ccc1-c1ccc(F)c(NC(=O)c2ccc(F)cc2)c1` the growth [1] was 70.1%, the growth [2] was 95.4% and the growth [3] was 85.4%. For the same molecule, the growth [4] was 85%, the growth [5] was 80% and the growth [6] was 74.2%. It also gave a growth [7] of 77%, a growth [8] of 71.5% and a growth [9] of 76.9%. The growth [10] was 60.4%, the growth [11] was 80% and the growth [12] was -11.2% (active). The growth [13] was 44.9%, the growth [14] was 49.4% and the growth [15] was 77.4%. For the same molecule, the growth [16] was 90.5% and the growth [17] was 60.9%.
`O=c1cc(CNc2cc(F)cc(F)c2)c2ccc(I)cc2[nH]1` was tested, and the growth [1] was 15.8%, the growth [2] was 53.5% and the growth [3] was 64.3%. For the same molecule, the growth [4] was 60.2%, the growth [5] was 39% and the growth [6] was 45.9%. For the same molecule, the growth [7] was 11.2%, the growth [8] was 19.9% and the growth [9] was 26.3%. For the same molecule, the growth [10] was 35.8%, the growth [11] was 54.8% and the growth [12] was -28.1% (active). It also gave a growth [13] of 19.1%, a growth [14] of 21.9% and a growth [15] of 26.4%. It also gave a growth [17] of 24.1%.
With `O=C(NN1C(=O)CSC1c1cccc([N+](=O)[O-])c1)c1ccc(NC(=O)c2ccccn2)cc1` (stereo not given) the growth [2] was 99.5%, the growth [3] was 92.6% and the growth [4] was 110%. For the same molecule, the growth [5] was 104%, the growth [6] was 90% and the growth [7] was 103%. For the same molecule, the growth [8] was 103%, the growth [9] was 90.8% and the growth [10] was 94.7%. It also gave a growth [11] of 99.6%, a growth [12] of 98.9% and a growth [13] of 104%. For the same molecule, the growth [14] was 89.2%, the growth [15] was 98.3% and the growth [16] was 90%. It also gave a growth [17] of 93.8%.
With `Brc1ccc(Nc2nc(Nc3cnc4ccccc4c3)c3[nH]cnc3n2)cc1` the growth [1] was 64.2%, the growth [2] was 83.9% and the growth [3] was 101%. For the same molecule, the growth [4] was 73.7%, the growth [5] was 68.2% and the growth [6] was 74.7%. For the same molecule, the growth [7] was 60.2%, the growth [8] was 60.9% and the growth [9] was 92.4%. The growth [10] was 52.8%, the growth [11] was 48.6% and the growth [12] was 96.3%. It also gave a growth [13] of 91.9%, a growth [14] of 58% and a growth [15] of 55%. It also gave a growth [16] of 103% and a growth [17] of 88.8%.
`C/C(=C(\c1ccc(OCCN2CCCCCC2)cc1)c1ccc(OC(=O)c2ccccc2)cc1)c1ccc(Cl)cc1` was tested, and the growth [1] was 13.1%, the growth [2] was 42.6% and the growth [3] was 68.5%. The growth [4] was 37.5%, the growth [5] was 77.1% and the growth [6] was 46.7%. The growth [7] was 61.8%, the growth [8] was 42% and the growth [9] was 59%. For the same molecule, the growth [10] was 42.6%, the growth [11] was 68.5% and the growth [12] was 56%. The growth [13] was 25.8%, the growth [14] was 14.5% and the growth [15] was 17.9%. The growth [16] was 60.7% and the growth [17] was 32.1%.
